The panel holds about 83,000 compounds, 20% with a hit somewhere; the sample as a whole holds those more often.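 Single-dose data. Exposure time 48 hours. Values below 10 considered active.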 Values without a mark were called inactive. Calls of active or inactive are those of the source.

We go through 13 compounds from PubChem BioAssay (NCI).

Test systems include NCI-H23 lung; NCI-H226 lung; NCI-H322M lung; HOP-62 NSCLC; NCI-H460 lung; HOP-92 NSCLC; NCI-H522 lung; A549/ATCC NSCLC; 786-0 renal; COLO 205 colon.
What all share (assay): NCI-60 one-dose screen, 48 h (100 = growth as untreated, 0 = no growth, -100 = all killed)
Settings in all cases: 10 µM unless noted

For `COc1ccc(-c2nc3ccc(-c4nc5ccc(N6CCN(c7ccc(F)cc7)CC6)cc5[nH]4)cc3[nH]2)cc1OC`, the growth is 60.7% with NCI-H23 lung; 66.6% in the assay with NCI-H226 lung; 88.5% in the assay with NCI-H322M lung; 75.6% with HOP-62 NSCLC; 71.1% in the assay with NCI-H460 lung; 63.6% with HOP-92 NSCLC. Further, the growth was 45.3% in the assay on NCI-H522 lung, 77.3% in the assay on A549/ATCC NSCLC, 79.5% in the assay with 786-0 renal and 30.4% in the assay on COLO 205 colon.
For `Cc1cc(N[C@@H]2CCC[C@H](Nc3ccnc4cc(Cl)ccc34)C2)nc(N2CCCCCC2)n1`, the growth in the assay with NCI-H23 lung was -30.3% (active); in the assay on NCI-H226 lung, -38.9% (active); in the assay on NCI-H322M lung, -37.8% (active); with HOP-62 NSCLC, -69.7% (active); with NCI-H460 lung, -70.9% (active); with HOP-92 NSCLC, -77.7% (active). Further, the growth is -61.5% (active) with NCI-H522 lung, -48.9% (active) in the assay with A549/ATCC NSCLC, -96.1% (active) in the assay with 786-0 renal and -79.3% (active) in the assay with COLO 205 colon.
Consider `COc1ccc(NC(=O)c2ccc(/C=C/C(=O)c3ncc[nH]3)cc2)cc1`, for which the growth is 64.7% in the assay with NCI-H23 lung; 96.5% in the assay on NCI-H226 lung; 85.4% in the assay on NCI-H322M lung; 79.1% with HOP-62 NSCLC; 64% with NCI-H460 lung; 104% in the assay with HOP-92 NSCLC. The growth is 51.4% in the assay on NCI-H522 lung, 81.5% in the assay with A549/ATCC NSCLC, 67.1% in the assay on 786-0 renal and 72.4% in the assay on COLO 205 colon.
For the compound `Cc1cc(C)c2nc3nc(C)cc(C)c3c(N)c2c1`, the growth with NCI-H23 lung is 47.6%; in the assay on NCI-H226 lung it was 23.2%; in the assay with NCI-H322M lung it was 40.9%; with HOP-62 NSCLC, 33.8%; in the assay with NCI-H460 lung, -2.37% (active); in the assay on HOP-92 NSCLC, -1.87% (active). The growth with NCI-H522 lung is 39%; in the assay on A549/ATCC NSCLC it was 19.9%; in the assay on 786-0 renal, 28.4%; in the assay on COLO 205 colon it was 16.2%.
For `Cc1ccc(/C=C2\SC(=S)N(CC(=O)NCCCN3CCOCC3)C2=O)cc1`, the growth was 99.6% in the assay on NCI-H23 lung; 91% with NCI-H226 lung; 104% with NCI-H322M lung; 103% in the assay on HOP-62 NSCLC; 103% with NCI-H460 lung; 91.5% with HOP-92 NSCLC. Also, the growth was 90.5% in the assay with NCI-H522 lung, 102% with A549/ATCC NSCLC, 104% in the assay on 786-0 renal and 111% in the assay on COLO 205 colon.
Take `CON1C(=O)CC[C@]2(C)[C@H]3CC[C@@H]4C([C@@]5(C)CCC(=O)O5)CC[C@@]4(C)[C@]3(C)CC[C@H]2C1(C)C` (stereo not given in full): the growth with NCI-H23 lung was 95.6%; with NCI-H226 lung, 94.9%; in the assay on NCI-H322M lung it was 108%; with HOP-62 NSCLC it was 98.4%; with NCI-H460 lung, 103%; in the assay with HOP-92 NSCLC it was 95.3%. The growth was 85.9% in the assay with NCI-H522 lung, 102% in the assay with A549/ATCC NSCLC, 100% in the assay on 786-0 renal and 124% with COLO 205 colon.
Consider `O=C(Nc1ccc(Cl)cc1)c1cc2cc(F)ccc2cc1O`, for which the growth was 7.14% (active) with NCI-H23 lung; 7.16% (active) in the assay on NCI-H226 lung; 18.7% in the assay with NCI-H322M lung; 12.1% in the assay on HOP-62 NSCLC; 7.11% (active) in the assay with NCI-H460 lung; -11.4% (active) with HOP-92 NSCLC. The growth is -0.904% (active) in the assay with NCI-H522 lung, 6.09% (active) in the assay with A549/ATCC NSCLC, 15.7% in the assay with 786-0 renal and 69.5% in the assay on COLO 205 colon.
Take `C=C1C(=O)O[C@H]2[C@H]1CC/C(COC(=O)NCc1ccc(OC)c(OC)c1)=C\CC[C@@]1(C)O[C@@H]21`: the growth with NCI-H23 lung was 45.8%; in the assay on NCI-H226 lung, 85.9%; in the assay on NCI-H322M lung it was 97.6%; in the assay on HOP-62 NSCLC, 87.8%; in the assay on NCI-H460 lung, 87.8%; in the assay with HOP-92 NSCLC it was 66.2%. The growth was -65.5% (active) in the assay on NCI-H522 lung, 97.9% in the assay on A549/ATCC NSCLC, 81.6% with 786-0 renal and 8.26% (active) with COLO 205 colon.
On to `CCc1nnc(CNc2ccc(Cl)cc2)o1`, for which the growth in the assay on NCI-H23 lung is 105%; in the assay on NCI-H226 lung, 93.2%; in the assay on NCI-H322M lung it was 92%; in the assay on HOP-62 NSCLC it was 111%; in the assay with NCI-H460 lung, 100%; in the assay with HOP-92 NSCLC it was 102%. Further, the growth was 89.9% in the assay on NCI-H522 lung, 94.4% in the assay with A549/ATCC NSCLC, 97.4% in the assay with 786-0 renal and 106% in the assay with COLO 205 colon.
For `COc1cc2c(cc1-c1c(C)noc1C)ncc1nc(-c3ccccn3)n([C@H](C)COC(F)F)c12`, the growth was 61.1% in the assay with NCI-H23 lung; 57.8% in the assay on NCI-H226 lung; 51.4% in the assay on NCI-H322M lung; 40.9% with HOP-62 NSCLC; 57.7% in the assay with NCI-H460 lung; 26.7% in the assay on HOP-92 NSCLC. The growth in the assay with NCI-H522 lung was 29.3%; in the assay on A549/ATCC NSCLC, 39%; with 786-0 renal, 50.4%; in the assay on COLO 205 colon, 29.8%.
For the compound `COc1ccc(-n2nc(C)c3c(Nc4ccc(NC(=O)Nc5cc(C(F)(F)F)ccc5F)cc4)ncnc32)cc1`, the growth is 32.7% in the assay with NCI-H23 lung; 73.8% in the assay on NCI-H226 lung; 11% in the assay on NCI-H322M lung; -38.6% (active) in the assay with HOP-62 NSCLC; 13.7% with NCI-H460 lung; 32.9% with HOP-92 NSCLC. Moreover, the growth in the assay on NCI-H522 lung is -12% (active); with A549/ATCC NSCLC it was 22.9%; in the assay on 786-0 renal it was 11.3%; in the assay with COLO 205 colon, 15.2%.
As for `C=C(C)[C@@H]1CC[C@]2(C(=O)OC)CC[C@]3(C)[C@H](CC[C@@H]4[C@@]5(C)C/C(=C/c6cccc(I)c6)C(=O)C(C)(C)[C@@H]5CC[C@]43C)[C@@H]12`, the growth in the assay with NCI-H23 lung is 91.4%; with NCI-H226 lung, 94.2%; in the assay on NCI-H322M lung, 97.3%; with HOP-62 NSCLC, 88%; with NCI-H460 lung, 101%; with HOP-92 NSCLC it was 100%. The growth in the assay with NCI-H522 lung was 89%; in the assay on A549/ATCC NSCLC, 101%; in the assay on 786-0 renal, 95.3%; in the assay with COLO 205 colon, 125%.
With `O=C1c2c(O)cc(O)cc2-c2c(-c3ccc(O)cc3)oc3cc(O)cc1c23`, the growth is 39.9% in the assay with NCI-H23 lung; 61.2% in the assay on NCI-H226 lung; 65.2% in the assay with NCI-H322M lung; 22.1% with HOP-62 NSCLC; 10% in the assay with NCI-H460 lung; 44.6% in the assay with HOP-92 NSCLC. Further, the growth was 11% with NCI-H522 lung, 43.2% in the assay with A549/ATCC NSCLC, 41.8% with 786-0 renal and 86.2% in the assay on COLO 205 colon.
